The full list was thinned out, with hits kept by preference.
CBX7 inh – CBX7 inhibition, primary AlphaScreen. normalised signal (fraction of DMSO) (no concentration beside the values). AlphaScreen His6-CBX7 / biotin-H3K27me3 peptide binding; hits give low values. AID 1224903. O95931. 66,000 tested, 1.1% active; in the data active = normalised signal below about 0.5
Target sequence (O95931 whole entry, looked up): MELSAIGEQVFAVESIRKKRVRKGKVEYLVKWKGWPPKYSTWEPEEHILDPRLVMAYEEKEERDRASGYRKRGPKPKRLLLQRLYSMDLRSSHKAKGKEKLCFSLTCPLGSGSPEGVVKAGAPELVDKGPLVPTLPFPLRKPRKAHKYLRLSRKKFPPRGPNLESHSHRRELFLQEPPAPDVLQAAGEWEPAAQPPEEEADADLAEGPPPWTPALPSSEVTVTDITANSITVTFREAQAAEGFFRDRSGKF
Each line names hits and unclear results; the compound was inactive in the other large screens.

C=C(C)Cn1c(C2CC(=O)N(c3cc(OC)ccc3OC)C2)nc2ccccc21 (centres undefined)	none
CCc1nnc(NC(=O)c2cc(OC)c(OC)c(OC)c2)s1	none
Cc1cccc(C)c1Nc1c(-c2ccsc2)nc2ccccn12	none
CC(=O)C1=C(O)C(=O)N(CCCn2ccnc2)C1c1ccccc1 (centres undefined)	none
Cc1oc(-c2ccccc2Cl)nc1C(=O)NCCc1ccccc1	none
O=C(c1cnc(N2CCN(c3ncccn3)CC2)c2ccccc12)N1CCN(c2ccccn2)CC1	none
CC(Nc1oc(COc2ccccc2F)nc1C#N)c1ccccc1 (centres undefined)	none
CN1C(=O)C(O)(c2c[nH]c3ccccc23)c2cc(Cl)ccc21 (centres undefined)	none
c1ccc(CSc2nnc3c(n2)[nH]c2ccccc23)cc1	none
CCc1cc(-c2n[nH]c(C)c2Oc2ccccc2)c(O)cc1OC	none
Cc1ccc(OCc2nc(C#N)c(N3CCC(C)CC3)o2)cc1	none
O=C(CSc1nnc(CNC(=O)c2ccccc2F)o1)Nc1ccc(F)cc1F	none
O=C(NCCc1ccccc1)c1cc(=O)n(Cc2ccc(Cl)cc2)c2ccccc12	none
CCc1nnc(NC(=O)c2ncn[nH]2)s1	CBX7 inh 0.38
CN(C)S(=O)(=O)c1ccc(C(=O)Nc2nnc(-c3ccc(Cl)s3)o2)cc1	CBX7 inh 0.221
CCOC(=O)c1c(C)n(CCOc2cccc3ccccc23)c2ccc(O)cc12	none
CCc1cc(C(=O)Cc2ccc3ccccc3n2)c(O)cc1OC	CBX7 inh 0.345
COc1ccc(NC(=O)C2CCN(S(=O)(=O)c3cccnc3)CC2)cc1	none
CCn1c2c(c3cc(C4CCCCC4)ccc31)CCCC2O (centres undefined)	CBX7 inh 0.47
CCOc1ccc(NC(=O)N(CCN2CCOCC2)Cc2ccc3c(c2)CCCN3CC)cc1	none
Cc1cc(NC(=O)CNC2CCCCC2)c2ccccc2n1	none
Cc1ccc(S(=O)(=O)N2CCC(C(=O)Nc3cccc(F)c3)CC2)cc1	none
O=C(CCn1c(=O)c2sccc2n(CC(=O)NCC2CCCO2)c1=O)NCc1ccc2c(c1)OCO2 (centres undefined)	none
O=C(Nc1nc(-c2ccncc2)cs1)c1ccc(S(=O)(=O)N2CCOCC2)cc1	none
CCc1ccc(-c2nc(SCC(=O)Nc3nccs3)c(-c3ccc(C)cc3)[nH]2)cc1	none
CCCCCCC(=O)Nc1c2c(nc3c1CCC3)CCCC2	none
COc1ccc(NC(=O)CSc2nccn2-c2cc(C)cc(C)c2)cc1	none
N#Cc1ccc(NC(=O)c2cc(-c3ccco3)on2)cc1	none
CCOC(=O)c1cnc2ccc(C)cc2c1Nc1ccc(N(C)C)cc1	CBX7 inh 0.38
N#Cc1nc(COc2ccccc2)oc1NCc1ccc(F)cc1	none
O=C(Nc1nnc(-c2ccccc2)s1)c1ccc(S(=O)(=O)N2CCOCC2)cc1	none
CCc1nnc(NC(=O)c2ccc(C(C)(C)C)cc2)s1	none
N#Cc1nc(COc2ccccc2F)oc1NCCc1ccccc1	CBX7 inh 0.49
N#Cc1nc(COc2ccc(Cl)cc2)oc1NCCCn1ccnc1	none
CC1CCN(c2nc3nonc3nc2Nc2ccc3c(c2)OCO3)CC1	none
Cc1cccn2c(Nc3ccccc3)c(-c3ccccn3)nc12	none
c1ccc(-c2nc3ccccn3c2Nc2ccc3c(c2)OCCO3)cc1	none
Cc1ccc(OCc2nc(C#N)c(N3CCN(Cc4ccccc4)CC3)o2)cc1	CBX7 inh 0.46
CCC(=O)N1c2ccc(S(=O)(=O)Nc3ccc(C)cc3C)cc2CC1C (centres undefined)	none
CN(C)c1ccc(CNC(=O)C2CCCN(S(=O)(=O)c3cnc[nH]3)C2)cc1 (centres undefined)	none
NC(=O)CSc1nnc2c(n1)[nH]c1ccccc12	none
Cc1nc2cc(-c3ccccc3)nn2c(C)c1CCC(=O)NCc1ccccc1	none
COc1ccccc1OCc1nc(C#N)c(NCCc2ccccc2)o1	none
COC(=O)c1c(NC(=O)COc2cccc(C)c2)sc2c1CCCC2	none
O=C(CCn1nc(-c2ccc(Cl)cc2)ccc1=O)NCCN1CCCC1	none
O=C1CCCc2c1[nH]c1ccc(C3CCCCC3)cc21	none
CCN(CC)S(=O)(=O)c1ccc(C(=O)Nc2nnc(C3CC3)o2)cc1	CBX7 inh 0.00295
Cc1ccccc1Nc1c(-c2ccccc2)nc2cccc(C)n12	none
C=CCN(CC=C)S(=O)(=O)c1ccc(C(=O)Nc2sc3c(c2C(=O)OC)CCN(C)C3)cc1	none
COc1ccccc1C(=O)NCCc1c(C)[nH]c2ccc(OCc3ccccc3)cc12	CBX7 inh 0.44
CCOC(=O)c1cnc2c(C)cccc2c1Nc1ccc(C)c(C)c1	none
CCn1cc(C(=O)Nc2cccc(C(F)(F)F)c2)c2cc(OC)c(OC)cc2c1=O	none
O=C(c1ccccc1)N1CCN(c2nc(-c3ccccc3)c3cc(Br)ccc3n2)CC1	none
Cc1ccc(-c2nc3cnccn3c2NC2CCCC2)cc1	none
CC(C)c1ccc(NC(=O)C(c2ccccc2)N2CCc3ccccc32)cc1 (centres undefined)	CBX7 inh 0.495
CC1CCCN(S(=O)(=O)c2ccc3[nH]c(=O)cc(C(=O)NC4CCCC4)c3c2)C1 (centres undefined)	none
CCCN1CCCc2cc(CN(CCCN3CCOCC3)C(=O)Nc3ccc(OCC)cc3)ccc21	none
Cc1ccc(-n2nc(C)c3c(C)c(CCC(=O)NCCC(C)C)c(C)nc32)cc1	none
COc1cccc(C(=O)Nc2ccccc2-c2nc3ccccc3[nH]2)c1	none
O=C(c1ccc(C#Cc2ccccc2)o1)N1CCN(c2ccccn2)CC1	CBX7 inh 0.448
Cc1ccc(C)c(NC(=O)CSc2nnc(Cc3cc(=O)[nH]c(=O)[nH]3)n2-c2ccc(F)cc2)c1	none
CC(C)(C)NCC(=O)Nc1c2c(nc3c1CCC3)CCCC2	none
CCOC(=O)c1cnc2c(C(F)(F)F)cccc2c1Nc1ccc(O)cc1	none
Cc1ccc2nc(-c3ccccn3)c(NC3CCCC3)n2c1	CBX7 inh 0.12
N#Cc1nc(COc2ccccc2Cl)oc1NCCCn1ccnc1	CBX7 inh 0
Cc1cccc(Nc2nc(-c3c(C)nc4ccccn34)cs2)c1	none
CCOC(=O)c1cnc2ccc(C)cc2c1Nc1ccc(C)cc1	none
CCOC(=O)CNc1c(NC2CCCCC2)c(=O)c1=O	none
CCN(CC)S(=O)(=O)c1ccc(C(=O)Nc2sc3c(c2C(=O)OC)CCN(C(C)=O)C3)cc1	none
O=C(c1ccccc1)N1CCn2c3c(c4cc(C5CCCCC5)ccc42)CCCC31 (centres undefined)	none
Cc1cccc(C)c1Nc1c(-c2ccccn2)nc2c(C)cccn12	none
CCCCN(CCCC)S(=O)(=O)c1ccc(C(=O)Nc2nnc(-c3ccc(Cl)s3)o2)cc1	none
Cc1ccc(OCc2nc(C#N)c(N3CCC(C(N)=O)CC3)o2)cc1	none
CCCCN(CCCC)S(=O)(=O)c1ccc(C(=O)Nc2nc(-c3ccncc3)cs2)cc1	none
CN(Cc1ccccc1)c1oc(COc2ccccc2F)nc1C#N	CBX7 inh 0.42
CCCCNC(=O)CN1C(=O)CSc2ccccc21	none
CCc1cc2c(C)cc(=O)oc2c(CN2CCCCCC2)c1O	none
O=C(CNc1nncs1)c1c[nH]c2ccccc12	none
CCCN(CCC)S(=O)(=O)c1ccc(C(=O)Nc2nc(-c3ccncc3)cs2)cc1	none
COc1cccc(NC(=O)CSc2nc(NCC3CCCO3)c3ccccc3n2)c1 (centres undefined)	none
Cc1nc2ncnn2c(C)c1CCC(=O)Nc1cccc(C(F)(F)F)c1	none
CCC(=C(c1ccc(OC)cc1)c1ccc(OC)cc1)c1cn(CC(O)CN2CCCC2)c2ccccc12 (centres undefined)	CBX7 inh 0.26
CCCN1CCCc2cc(CN(CCCOC)C(=O)Nc3ccc(OCC)cc3)ccc21	CBX7 inh 0.233
O=C(CNC1CCCCC1)Nc1c2c(nc3c1CCC3)CCCC2	CBX7 inh 0.34
Cc1cccc(NC2c3ccccc3C(=O)N2Cc2ccccc2)c1C (centres undefined)	none

High-throughput results: PubChem, Bradner/Qi Labs at DFCI
